Measured values as given in PubChem BioAssay (Tox21).
Values joined by “and” are separate entries in the source; they are usually repeats but may differ in a detail not shown here. Identical values can stand only once. Results filed as inconclusive are left out. A structure can be active in one record and inactive in another. Active and inactive are the calls of the source. Unless noted, calls follow the shape of the dose curve; as a rule, active = well fitted curve in the direction sought with a large enough effect in the repeat runs; inconclusive = weak or mixed curves; inactive = no such curve, though single readings can be large; an effect the other way counts as inactive or inconclusive.

Columns and labels:
[1] = Caspase-3/7 induction in HepG2 cells by small molecules, qHTS assay (AID 1346978); also: nearly all actives have a fitted effect of over 15% in size; also: potency is read from the fitted curve at half-maximal effect
How it was run: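 Wild-type HepG2 cells (2,000/well) were settled 5 h at 37 C, 5% CO2, then exposed to compounds in DMSO for 17 h. Caspase-3/7 activity was read by luminescence 30 min after adding Caspase-Glo 3/7 reagent at room temperature.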

[2] = Caspase-3/7 induction in HepG2 cells by small molecules, qHTS cell viability counter screen (AID 1346981); also: nearly all actives have a fitted effect of over 30% in size; also: potency is read from the fitted curve at half-maximal effect
How it was run: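 The parent HepG2 line is plated at 2,000 cells per well and rested 5 hr before compound pinning from DMSO stocks. Following a 16-hr treatment at 37 C, a fluorogenic live-cell substrate (CellTiter-Fluor) reports viability after 1 hr.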

[3] = target: Nuclear receptor subfamily 1 group I member 2 (Rattus norvegicus) (UniProt Q9R1A7); test: Rat pregnane X receptor (rPXR) activation by small molecules, qHTS assay (AID 1346983); conditions: rPXR luciferase reporter cells, One-Glo luminescence, 24 h; stronger effect = higher value; also: nearly all actives have a fitted effect of over 20% in size
How it was run: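 Cell-based rPXR luciferase reporter assay, 2,000 cells per well, rested 5hr at 37 C before compound addition in DMSO, then 24 hr at 37 C. One-Glo reagent was added and luminescence read after 30 min at room temperature.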

[4] = target: Nuclear receptor subfamily 1 group I member 2 (Homo sapiens) (UniProt O75469); test: CYP3A4 induction through human pregnane X receptor (PXR) by small molecules, qHTS assay (AID 1346984); also: nearly all actives have a fitted effect of over 40% in size
How it was run: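 Human PXR activation is tracked via CYP3A4 promoter-luciferase in DPX-2 (HepG2) cells. Compounds treat cells for 24hr at 37C, and luminescence is read after One-Glo.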

[5] = target: Nuclear receptor subfamily 1 group I member 2 (Homo sapiens) (UniProt O75469); test: Human pregnane X receptor (PXR) activation by small molecules, qHTS assay (AID 1346985); also: nearly all actives have a fitted effect of over 40% in size
How it was run: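 DPX-2 cells (HepG2 co-transfected with a PXR response element and a CYP3A4-promoter luciferase construct) were seeded at 2,000 per well, rested 5 hr at 37C, then exposed to DMSO-dissolved compounds for 24 hr. Activation was read as luciferase luminescence.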

[6] = target: Acetylcholinesterase (Homo sapiens) (UniProt P22303); test: Acetylcholinesterase (AChE) small molecule antagonists: colormetric cell-based qHTS assay (AID 1347395; calls by dose curve; also: nearly all actives have a fitted effect of over 30% in size; also: potency is read from the fitted curve at half-maximal effect)
How it was run: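 SH-SY5Y cells attached overnight, exposed to compound 30 min at 37 C, then given DTNB/acetylthiocholine; after 90 min at 37 C, colorimetric thiocholine read gives cellular AChE activity.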

[7] = target: Acetylcholinesterase (Homo sapiens) (UniProt P22303); test: Acetylcholinesterase (AChE) small molecule antagonists: enzyme-based qHTS assay (AID 1347397; calls by dose curve; also: nearly all actives have a fitted effect of over 55% in size); conditions: Potency: AChE enzyme activity inhibition
How it was run: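 Tox21 library chemicals are tested in qHTS format against recombinant human AChE. The enzyme, dispensed at 50 mU/mL, sits with compound for 30 min at room temperature. A DTNB–acetylthiocholine cocktail follows, and colour is read after 10 min.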

[8] = target: Cytochrome P450 2D6 (Homo sapiens) (UniProt P10635); test: Cytochrome P450 Family 2 Subfamily D Member 6 (CYP2D6) small molecule antagonists: luciferase reporter qHTS assay (AID 1671196); also: nearly all actives have a fitted effect of over 50% in size; also: potency is read from the fitted curve at half-maximal effect
How it was run: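 Quantitative HTS of Tox21 chemicals against CYP2D6 using a luminescent proluciferin substrate. After NADPH addition, 1 h room-temperature reaction; luminescence recorded 20 min post detection reagent.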

[9] = target: Cytochrome P450 2C19 (Homo sapiens) (UniProt P33261); test: Cytochrome P450 Family 2 Subfamily C Member 19 (CYP2C19) small molecule antagonists: luciferase reporter qHTS assay (AID 1671197); also: nearly all actives have a fitted effect of over 65% in size; also: potency is read from the fitted curve at half-maximal effect
How it was run: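 Relative luminescence units recorded 20 min after the detection reagent stopped a 1 h, 37C CYP2C19 reaction on proluciferin substrate, which was started by NADPH regeneration following 10 min room-temperature compound preincubation; ketoconazole positive control.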

[10] = target: Cytochrome P450 2C9 (Homo sapiens) (UniProt P11712); test: Cytochrome P450 Family 2 Subfamily C Member 9 (CYP2C9) small molecule antagonists: luciferase reporter qHTS assay (AID 1671198); also: nearly all actives have a fitted effect of over 50% in size; also: potency is read from the fitted curve at half-maximal effect
How it was run: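 CYP2C9 activity was measured with a P450-Glo proluciferin substrate. Enzyme–substrate mix was held with compound for 10 min at room temperature, then NADPH regeneration solution was added for 1 h at 37C. Luciferin product was read as luminescence.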

[11] = target: Cytochrome P450 1A2 (Homo sapiens) (UniProt P05177); test: Cytochrome P450 Family 1 Subfamily A Member 2 (CYP1A2) small molecule antagonists: luciferase reporter qHTS assay (AID 1671199); also: nearly all actives have a fitted effect of over 50% in size; also: potency is read from the fitted curve at half-maximal effect
How it was run: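 Quantitative high-throughput format using the P450-Glo CYP1A2 system. Reaction initiated by NADPH regeneration solution, 1 h at room temperature, then stopped with detection reagent; luminescence measured 20 min later.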

[12] = target: Voltage-gated inwardly rectifying potassium channel KCNH2 (Homo sapiens) (UniProt Q12809); test: Human Ether-a-go-go-Related Gene (hERG) channel small molecule antagonists: fluorescence cell-based qHTS assay (AID 1671200);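 also: hERG-expressing U2OS cells given a thallium stimulus after FluxOR II dye loading; series mostly up to about 77 µM; nearly all actives have a fitted effect of over 50% in size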
How it was run: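 hERG-U2OS cells plated overnight at 37 C, loaded with FluxOR II dye 1 h at RT in dark; after 10 min, thallium stimulus added. Fluorescence (480/540 nm) read kinetically for 2 min at 1 s intervals.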

[13] = target: Cytochrome P450 3A4 (Homo sapiens) (UniProt P08684); test: Cytochrome P450 Family 3 Subfamily A Member 4 (CYP3A4) small molecule antagonists: luciferase reporter qHTS assay (AID 1671201); also: nearly all actives have a fitted effect of over 50% in size; also: potency is read from the fitted curve at half-maximal effect
How it was run: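 P450-Glo CYP3A4 luminescent assay: compounds preincubated 10 min at room temperature with enzyme and proluciferin substrate, NADPH regeneration added, 1 h room-temperature reaction, stopped with luciferin detection reagent; luminescence read after 20 min. Ketoconazole positive control.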

[14] = Caspase-3/7 induction in CHO-K1 cells by small molecules, qHTS assay (AID 1346980); also: nearly all actives have a fitted effect of over 15% in size
How it was run: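 Wild-type cells were seeded at 1,500 per well and settled 5 hr at 37 C, 5% CO2, then exposed to DMSO-dissolved compounds for 17 hr. Caspase-Glo 3/7 reagent was added, and luminescence was read after 30min at room temperature.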

[15] = target: Nuclear receptor subfamily 1 group I member 2 (Homo sapiens) (UniProt O75469); test: Human pregnane X receptor (PXR) small molecule agonists, qHTS assay (AID 1346982); also: nearly all actives have a fitted effect of over 35% in size; also: potency is read from the fitted curve at half-maximal effect
How it was run: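 After plating in 5% charcoal-stripped FBS and a 5 hr rest, PXR-Luc HepG2 cells received compounds in DMSO. Following 24 hr at 37 C, ONE-Glo was added and light output read.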

[16] = target: Acetylcholinesterase (Homo sapiens) (UniProt P22303); test: Acetylcholinesterase (AChE) small molecule antagonists: fluorescence cell-based qHTS assay (AID 1347398; calls by dose curve; also: nearly all actives have a fitted effect of over 50% in size); conditions: Potency: AChE activity
How it was run: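 Cellular AChE inhibition: SH-SY5Y cells treated with test chemical for 30 min at 37 C, then acetylthiocholine hydrolysis followed over 40 min at room temperature via thiocholine-reactive Thiolite Green fluorescence (490/520 nm).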

[17] = target: Acetylcholinesterase (Homo sapiens) (UniProt P22303); test: Acetylcholinesterase (AChE) small molecule antagonists: enzyme-based qHTS assay with human liver microsomes (AID 1347399; calls by dose curve; also: nearly all actives have a fitted effect of over 60% in size); conditions: Potency: qHTS inhibition
How it was run: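 Recombinant human AChE (50 mU/mL in the enzyme mix) and human liver microsomes (0.25 mg/mL final) were preincubated with compound and NADPH (0.25 mg/mL final) for 30 min at 37 C. Acetylthiocholine/DTNB was then added; thiocholine was read colorimetrically after 10 min at room temperature.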

[18] = Caspase-3/7 induction in CHO-K1 cells by small molecules, qHTS cell viability counter screen (AID 1346979); also: nearly all actives have a fitted effect of over 35% in size; also: potency is read from the fitted curve at half-maximal effect
How it was run: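 Wild-type CHO-K1 cells (1,500/well) treated with compound after 5 h plating; after 16 h at 37C, viability read as CellTiter-Fluor fluorescence following 1 h reagent incubation, in the same wells as the caspase read.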
% is scaled to controls: 0 for no effect and ±100 for the full control effect.

Voltage-gated inwardly rectifying potassium channel KCNH2 (Homo sapiens), sequence (Q12809 whole entry, looked up): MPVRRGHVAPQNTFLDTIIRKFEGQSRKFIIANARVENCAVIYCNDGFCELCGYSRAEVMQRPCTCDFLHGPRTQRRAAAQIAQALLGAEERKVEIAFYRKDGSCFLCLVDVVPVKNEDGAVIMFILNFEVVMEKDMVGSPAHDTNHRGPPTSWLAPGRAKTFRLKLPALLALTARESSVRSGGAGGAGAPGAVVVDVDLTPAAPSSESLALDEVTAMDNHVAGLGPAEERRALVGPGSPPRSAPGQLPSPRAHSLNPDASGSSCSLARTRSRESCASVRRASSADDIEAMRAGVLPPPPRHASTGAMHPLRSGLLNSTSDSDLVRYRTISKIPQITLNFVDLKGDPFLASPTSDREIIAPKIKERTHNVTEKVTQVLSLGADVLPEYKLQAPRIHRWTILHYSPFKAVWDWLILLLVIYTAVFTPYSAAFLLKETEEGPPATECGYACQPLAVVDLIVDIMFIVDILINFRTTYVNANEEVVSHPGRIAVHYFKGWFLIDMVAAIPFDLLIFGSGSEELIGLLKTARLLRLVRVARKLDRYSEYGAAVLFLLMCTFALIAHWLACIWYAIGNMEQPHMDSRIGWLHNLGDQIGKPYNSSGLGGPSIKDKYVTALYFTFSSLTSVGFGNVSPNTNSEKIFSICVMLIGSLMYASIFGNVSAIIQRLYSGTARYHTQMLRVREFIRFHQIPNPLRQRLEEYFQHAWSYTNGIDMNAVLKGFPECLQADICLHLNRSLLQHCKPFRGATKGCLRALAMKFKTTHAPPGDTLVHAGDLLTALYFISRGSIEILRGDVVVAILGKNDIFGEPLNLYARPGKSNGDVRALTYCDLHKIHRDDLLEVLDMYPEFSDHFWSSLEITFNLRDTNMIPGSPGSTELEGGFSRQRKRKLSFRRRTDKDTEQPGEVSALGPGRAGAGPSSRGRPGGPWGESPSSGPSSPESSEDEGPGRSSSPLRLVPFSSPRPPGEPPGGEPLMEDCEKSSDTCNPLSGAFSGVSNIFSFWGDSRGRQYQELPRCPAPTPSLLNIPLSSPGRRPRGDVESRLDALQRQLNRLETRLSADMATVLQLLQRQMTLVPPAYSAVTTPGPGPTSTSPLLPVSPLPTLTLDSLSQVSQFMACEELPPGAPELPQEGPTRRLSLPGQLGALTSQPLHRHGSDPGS
Cytochrome P450 3A4 (Homo sapiens), sequence (P08684 whole entry, looked up): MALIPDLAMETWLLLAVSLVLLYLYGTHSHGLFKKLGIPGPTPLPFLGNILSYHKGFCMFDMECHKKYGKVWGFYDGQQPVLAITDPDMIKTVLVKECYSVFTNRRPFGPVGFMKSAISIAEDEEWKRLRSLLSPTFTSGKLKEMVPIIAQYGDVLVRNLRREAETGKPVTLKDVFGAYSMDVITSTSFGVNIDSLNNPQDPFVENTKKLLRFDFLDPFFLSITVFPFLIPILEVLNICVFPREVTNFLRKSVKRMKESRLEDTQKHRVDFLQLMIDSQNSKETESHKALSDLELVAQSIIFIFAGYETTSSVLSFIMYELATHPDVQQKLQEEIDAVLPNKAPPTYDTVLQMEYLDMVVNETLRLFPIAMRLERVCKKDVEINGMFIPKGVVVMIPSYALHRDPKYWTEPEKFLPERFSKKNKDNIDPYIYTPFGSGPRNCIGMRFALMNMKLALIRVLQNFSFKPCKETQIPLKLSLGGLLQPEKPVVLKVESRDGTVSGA
Cytochrome P450 2C19 (Homo sapiens), sequence (P33261 whole entry, looked up): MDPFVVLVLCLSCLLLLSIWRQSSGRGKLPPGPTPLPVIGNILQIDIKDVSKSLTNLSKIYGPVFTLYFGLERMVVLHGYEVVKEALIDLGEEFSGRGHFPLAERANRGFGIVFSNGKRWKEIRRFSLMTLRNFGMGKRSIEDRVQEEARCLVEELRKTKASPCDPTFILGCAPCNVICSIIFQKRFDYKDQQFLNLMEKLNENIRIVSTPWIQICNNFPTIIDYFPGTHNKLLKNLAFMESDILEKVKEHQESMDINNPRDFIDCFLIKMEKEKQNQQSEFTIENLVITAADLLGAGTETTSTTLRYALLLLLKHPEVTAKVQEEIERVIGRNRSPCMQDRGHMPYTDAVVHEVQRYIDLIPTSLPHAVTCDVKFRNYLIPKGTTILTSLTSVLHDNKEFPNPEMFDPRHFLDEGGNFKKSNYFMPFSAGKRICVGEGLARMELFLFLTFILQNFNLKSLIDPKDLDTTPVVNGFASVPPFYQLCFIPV
Cytochrome P450 2D6 (Homo sapiens), sequence (P10635 whole entry, looked up): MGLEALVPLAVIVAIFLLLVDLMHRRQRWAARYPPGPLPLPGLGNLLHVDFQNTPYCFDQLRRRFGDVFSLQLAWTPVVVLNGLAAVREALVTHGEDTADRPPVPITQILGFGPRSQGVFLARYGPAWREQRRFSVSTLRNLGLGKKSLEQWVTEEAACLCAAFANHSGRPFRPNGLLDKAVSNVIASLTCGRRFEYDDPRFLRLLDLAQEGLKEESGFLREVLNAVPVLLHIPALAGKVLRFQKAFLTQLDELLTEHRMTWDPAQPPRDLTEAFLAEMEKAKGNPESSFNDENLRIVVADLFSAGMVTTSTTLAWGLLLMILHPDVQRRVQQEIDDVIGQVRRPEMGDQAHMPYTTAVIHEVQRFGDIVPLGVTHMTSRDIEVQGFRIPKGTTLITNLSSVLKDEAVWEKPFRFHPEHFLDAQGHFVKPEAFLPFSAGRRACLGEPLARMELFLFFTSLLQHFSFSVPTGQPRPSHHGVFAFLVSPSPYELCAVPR
Cytochrome P450 2C9 (Homo sapiens), sequence (P11712 whole entry, looked up): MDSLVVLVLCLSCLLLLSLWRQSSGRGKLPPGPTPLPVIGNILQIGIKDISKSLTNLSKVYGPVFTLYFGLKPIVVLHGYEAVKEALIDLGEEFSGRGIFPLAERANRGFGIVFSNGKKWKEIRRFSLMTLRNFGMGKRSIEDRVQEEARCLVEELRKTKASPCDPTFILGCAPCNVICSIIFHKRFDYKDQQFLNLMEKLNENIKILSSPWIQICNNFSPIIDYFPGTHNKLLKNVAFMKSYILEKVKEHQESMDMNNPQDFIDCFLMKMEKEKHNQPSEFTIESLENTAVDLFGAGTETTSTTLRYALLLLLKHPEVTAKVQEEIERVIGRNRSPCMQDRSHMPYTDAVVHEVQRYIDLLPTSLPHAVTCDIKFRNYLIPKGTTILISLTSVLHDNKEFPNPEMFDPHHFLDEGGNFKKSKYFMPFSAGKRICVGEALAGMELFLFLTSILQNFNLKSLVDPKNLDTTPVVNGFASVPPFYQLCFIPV
Nuclear receptor subfamily 1 group I member 2 (Homo sapiens), sequence (O75469 whole entry, looked up): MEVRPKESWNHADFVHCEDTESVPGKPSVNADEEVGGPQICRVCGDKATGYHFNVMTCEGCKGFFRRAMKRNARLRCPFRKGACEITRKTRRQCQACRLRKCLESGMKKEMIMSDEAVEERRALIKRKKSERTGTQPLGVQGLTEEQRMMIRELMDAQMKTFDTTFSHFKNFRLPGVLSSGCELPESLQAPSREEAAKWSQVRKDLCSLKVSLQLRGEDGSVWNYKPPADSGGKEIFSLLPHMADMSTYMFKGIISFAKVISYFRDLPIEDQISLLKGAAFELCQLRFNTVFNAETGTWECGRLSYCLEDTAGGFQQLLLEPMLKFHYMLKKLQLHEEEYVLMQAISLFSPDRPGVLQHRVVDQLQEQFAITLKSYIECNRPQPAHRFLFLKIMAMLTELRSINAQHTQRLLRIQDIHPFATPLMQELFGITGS
Cytochrome P450 1A2 (Homo sapiens), sequence (P05177 whole entry, looked up): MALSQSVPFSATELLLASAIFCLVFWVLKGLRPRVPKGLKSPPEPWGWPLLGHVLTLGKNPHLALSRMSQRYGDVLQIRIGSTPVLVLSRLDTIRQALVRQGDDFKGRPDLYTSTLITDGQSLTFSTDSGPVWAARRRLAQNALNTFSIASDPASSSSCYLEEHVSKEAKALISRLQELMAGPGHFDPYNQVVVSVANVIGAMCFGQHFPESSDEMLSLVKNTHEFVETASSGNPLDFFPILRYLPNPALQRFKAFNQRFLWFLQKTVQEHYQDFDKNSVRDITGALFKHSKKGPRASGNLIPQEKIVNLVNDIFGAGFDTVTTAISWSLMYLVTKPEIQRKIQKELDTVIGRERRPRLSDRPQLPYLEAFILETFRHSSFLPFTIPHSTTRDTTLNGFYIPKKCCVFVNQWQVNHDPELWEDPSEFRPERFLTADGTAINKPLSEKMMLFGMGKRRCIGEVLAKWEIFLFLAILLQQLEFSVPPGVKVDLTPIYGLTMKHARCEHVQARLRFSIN
Acetylcholinesterase (Homo sapiens), sequence (P22303 whole entry, looked up): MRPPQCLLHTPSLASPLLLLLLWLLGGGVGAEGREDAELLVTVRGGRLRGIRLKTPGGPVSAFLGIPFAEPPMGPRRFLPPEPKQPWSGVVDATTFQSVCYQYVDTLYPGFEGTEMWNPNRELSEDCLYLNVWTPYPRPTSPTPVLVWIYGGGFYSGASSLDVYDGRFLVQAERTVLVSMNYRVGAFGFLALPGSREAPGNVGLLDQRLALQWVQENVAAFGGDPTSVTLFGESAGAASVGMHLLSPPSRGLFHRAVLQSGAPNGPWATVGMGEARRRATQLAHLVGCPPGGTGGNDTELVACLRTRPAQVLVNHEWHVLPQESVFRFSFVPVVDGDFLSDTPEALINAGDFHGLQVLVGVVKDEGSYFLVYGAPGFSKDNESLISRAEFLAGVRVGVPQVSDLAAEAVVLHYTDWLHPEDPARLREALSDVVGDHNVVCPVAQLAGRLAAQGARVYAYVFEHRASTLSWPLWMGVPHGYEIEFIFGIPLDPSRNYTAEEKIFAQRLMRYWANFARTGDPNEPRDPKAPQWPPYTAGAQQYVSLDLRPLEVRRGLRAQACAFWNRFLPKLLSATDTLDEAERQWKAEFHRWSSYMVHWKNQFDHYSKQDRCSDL

Oc1cc(Cl)c(Cl)cc1Cl
active: Potency [11] 22.3 µM and 20 µM and 22.4 µM
inactive: Potency [1] | Potency [2] | max activation [3] -1.86% | outcome [4] | outcome [5] | Potency [6] | Potency [7] | Potency [8] | Potency [9] | Potency [10] | Potency [12] | Potency [13]

Cc1ccc(N)c(N)c1
inactive: Potency [1] | Potency [14] | Potency [2] | Potency [6] | Potency [7] | Potency [16] | Potency [17] | Potency [12]
active: Potency [15] 8.66 µM and 19.3 µM | Potency [8] 3.57 µM and 17.8 µM | Potency [9] 17.9 µM and 31.7 µM | Potency [10] 35.7 µM and 20 µM | Potency [11] 5.66 µM and 20 µM | Potency [13] 31.8 µM and 31.7 µM

CC1(C)C(C=C(Cl)Cl)C1C(=O)OC(C#N)c1cccc(Oc2ccccc2)c1 (configuration not stated)
active: Potency [15] 2.73 µM | Potency [9] 17.8 µM and 24.5 µM | Potency [10] 5.64 µM and 12.3 µM
inactive: Potency [1] | Potency [14] | Potency [2] | Potency [6] | Potency [7] | Potency [16] | Potency [8] | Potency [11] | Potency [12] | Potency [13]

CCOCN(C(=O)CCl)c1c(C)cccc1CC
33.6 µM (active) and inactive: Potency [6] | Potency [11]
inactive: Potency [1] | Potency [7] | Potency [16] | Potency [17] | Potency [8] | Potency [12] | Potency [13]
active: Potency [18] 57.7 µM | Potency [9] 9.47 µM and 15.9 µM | Potency [10] 30 µM and 39.9 µM

CCCCOCCOP(=O)(OCCOCCCC)OCCOCCCC
inactive: Potency [1] | Potency [14] | Potency [2] | Potency [6] | Potency [7] | Potency [16] | Potency [17] | Potency [12]
active: Potency [15] 10.9 µM and 19.3 µM | Potency [9] 7.98 µM and 8.94 µM | Potency [10] 8.95 µM and 15.9 µM | Potency [13] 8.95 µM and 15.9 µM

Oc1cc(Cl)ccc1Oc1ccc(Cl)cc1Cl
inactive: max activation [3] -0.85% | Potency [6] | Potency [7] | Potency [8] | Potency [12] | Potency [13]
64.4 µM (active) and inactive: Potency [1]
active: Potency [18] 28.8 µM and 26.6 µM | Potency [2] 44.3 µM | Potency [9] 459 nM and 389 nM | Potency [11] 30.1 µM and 17.4 µM

CCC(C)(c1ccc(O)cc1)c1ccc(O)cc1
inactive: Potency [1] | Potency [2] | Potency [6] | Potency [7] | Potency [8] | Potency [9] | Potency [11] | Potency [12]
active: Potency [18] 61.1 µM | Potency [10] 28.2 µM and 22.4 µM | Potency [13] 10 µM and 15.9 µM

N#CCCCl
77.7 µM (active) and inactive: Potency [9]
inactive: Potency [1] | Potency [18] | Potency [6] | Potency [7] | Potency [16] | Potency [8] | Potency [10] | Potency [11] | Potency [12] | Potency [13]

Nn1cnnc1
inactive: Potency [1] | Potency [18] | Potency [2] | Potency [6] | Potency [7] | Potency [16] | Potency [8] | Potency [12] | Potency [13]
active: Potency [9] 19.3 µM and 71 µM | Potency [10] 34.4 µM

c1cc(OCC2CO2)ccc1Cc1ccc(OCC2CO2)cc1 (configuration not stated)
inactive: Potency [1] | Potency [2] | Potency [6] | Potency [7] | Potency [16] | Potency [17] | Potency [12]
active: Potency [8] 16 µM and 28.3 µM | Potency [9] 8 µM and 7.96 µM | Potency [10] 35.7 µM and 28.3 µM | Potency [11] 71 µM

CCCCC(CC)COC(=O)c1ccc(C(=O)OCC(CC)CCCC)c(C(=O)OCC(CC)CCCC)c1 (configuration not stated)
inactive: Potency [1] | Potency [18] | Potency [2] | Potency [15] | Potency [6] | Potency [7] | Potency [8] | Potency [9] | Potency [10] | Potency [11] | Potency [12] | Potency [13]

O=C(O)C(F)(F)C(F)(F)C(F)(F)C(F)(F)C(F)(F)C(F)(F)C(F)(F)F
inactive: Potency [1] | Potency [18] | Potency [2] | Potency [6] | Potency [7] | Potency [8] | Potency [11] | Potency [12] | Potency [13]
79.6 µM (active) and inactive: Potency [9]
active: Potency [10] 1.78 µM and 2.51 µM
